HP1b chromo inh: HTS for Inhibitors of HP1-beta Chromodomain Interactions with Methylated Histone Tails. Chromobox protein homolog 1 (Homo sapiens), P83916. AlphaScreen HP1-beta / biotin-H3K9me3 peptide binding. Potency, µM (highest dose often 114 µM), for the others: at the highest dose activity change, negative = inhibition, most hits filed as inhibitors. 390,000 compounds, 0.56% hits. AID 540317, 2011; also: potency is read from the fitted curve at half-maximal effect; nearly all actives have a fitted effect of over 70% in size
Target sequence (P83916 whole entry, looked up): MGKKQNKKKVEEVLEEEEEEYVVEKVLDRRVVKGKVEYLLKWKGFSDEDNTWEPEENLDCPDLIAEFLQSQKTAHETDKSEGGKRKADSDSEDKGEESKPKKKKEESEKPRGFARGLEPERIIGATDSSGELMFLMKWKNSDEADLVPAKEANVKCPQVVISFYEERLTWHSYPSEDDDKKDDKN
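Compound inhibition of the preformed complex between 50 nM HP1-beta and 50 nM biotinylated H3K9me3 peptide was read by AlphaScreen. Buffer was PBS pH 7.4 with 0.01% Tween-20. Incubations ran 30 min at room temperature, with 10 ug/mL donor/acceptor beads.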
G9a block: qHTS Assay for Inhibitors of Histone Lysine Methyltransferase G9a | 350,000 compounds, 8.8% hits | G9a H3K9 monomethylation, AlphaScreen, 2 h | Potency, µM (titrated, usually from 102 µM), for inactives: top-dose activity, negative = inhibition, actives largely listed as inhibitors | Histone-lysine N-methyltransferase EHMT2 (Homo sapiens), Q96KQ7; also: potency is read from the fitted curve at half-maximal effect; % is scaled to controls: 0 for no effect and ±100 for the full control effect; nearly all actives have a fitted effect of over 75% in size
Target sequence (Q96KQ7 913-1193 limits assumed): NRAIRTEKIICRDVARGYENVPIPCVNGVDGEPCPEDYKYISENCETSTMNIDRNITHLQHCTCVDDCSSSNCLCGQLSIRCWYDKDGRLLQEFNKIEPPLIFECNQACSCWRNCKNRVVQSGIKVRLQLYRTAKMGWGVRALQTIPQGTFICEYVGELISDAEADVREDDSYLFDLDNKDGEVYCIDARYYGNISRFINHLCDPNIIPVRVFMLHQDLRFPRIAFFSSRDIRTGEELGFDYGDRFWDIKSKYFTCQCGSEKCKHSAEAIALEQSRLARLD
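Signal arises when biotinylated H3K9 peptide, once monomethylated, bridges streptavidin donor and antibody-captured acceptor beads. Enzyme at 20 nM was preincubated 15 min with test compounds; peptide 500 nM and SAM 20 uM then reacted for 2 h.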
Six1-Eya2 blk: qHTS Assay for Inhibitors of the Six1/Eya2 Interaction; 360,000 compounds, 0.56% hits; activity change, % (no concentration beside the values); Homeobox protein SIX1 (Homo sapiens) + Protein phosphatase EYA2 (Homo sapiens), …; AID 651725, 2012; AlphaScreen GST-Six1/His-Eya2 binding, biochemical; active compounds read low; in the data active = activity change below about -65%; inconclusive = mostly about -30% to -63%; also: % is scaled to controls: 0 for no effect and ±100 for the full control effect
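AlphaScreen with GST-Six1 and His-Eya2 (5X mix: 250 nM and 500 nM), glutathione donor and nickel acceptor beads; buffer 50 mM Tris pH 8.0, 300 mM NaCl, 1 mM TCEP; 1 h at 37 C in the dark.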
BAZ2B block: qHTS Assay for Inhibitors of BAZ2B | Bromodomain adjacent to zinc finger domain protein 2B (Homo sapiens), Q9UIF8 | AlphaScreen BAZ2B-H3K14Ac peptide displacement | Potency, µM (top dose mostly 114 µM), inactives show at the top dose activity change, negative = inhibition, hits mostly inhibitors | 360,000 compounds, 4.4% hits | AID 504333, 2011; also: potency is read from the fitted curve at half-maximal effect; % is scaled to controls: 0 for no effect and ±100 for the full control effect; nearly all actives have a fitted effect of over 60% in size
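Complex of BAZ2B and biotin-H3K14Ac (50 nM apiece) forms over 30 min at RT, then faces library compounds up to 110 uM for another 30 min; AlphaScreen beads added, 20 min dark incubation, luminescence read.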
CtBP-E1A blk: qHTS Assay for Inhibitors of the CtBP/E1A Interaction | AID 651724, 2012 | 340,000 compounds, 0.49% hits | activity change, % (concentration not given with the values) | AlphaScreen GST-E1A/His-CtBP binding, 1536-well; active compounds read low; in the data active = activity change below about -65%; inconclusive = mostly about -30% to -63%; also: % is scaled to controls: 0 for no effect and ±100 for the full control effect
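Steps: dispense buffer (Tris pH 8.0, NaCl 300 mM, TCEP 1 mM, BSA, Tween 20); add 5X protein mix (GST-E1A, His-CtBP, 125 nM each); pin 23 nL compound; 2 h at 37 °C, dark; add 5X beads (50 ug/mL); 1 h; read.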
JMJD2A Tudor: qHTS Assay for Inhibitors of JMJD2A-Tudor Domain | AID 504339, 2011 | Potency, µM (series often up to 114 µM), inactives show at the highest dose activity change, negative = inhibition, hits mostly inhibitors | 390,000 compounds, 4.4% hits | AlphaScreen JMJD2A-Tudor / H3K4me3 peptide binding; also: potency is read from the fitted curve at half-maximal effect; % is scaled to controls: 0 for no effect and ±100 for the full control effect; nearly all actives have a fitted effect of over 50% in size
Active calls of the source: *; ? = inconclusive; . = not tested or not shown; [ ] = remark or other dose. Rows were chosen to be rich in hits. Some 10% of all compounds tested hit in one or more screens of this group. Unless noted, calls follow the shape of the dose curve; as a rule, active = well fitted inhibition curve with a large enough effect; inconclusive = small, poorly fitted or top-dose-only effect; inactive = no such curve, though single readings can be large or run the other way.

SMILES	HP1b chromo inh	G9a block	Six1-Eya2 blk	BAZ2B block	CtBP-E1A blk	JMJD2A Tudor
COc1cccc(OC)c1OCCCN1CCOCC1	?	?	12	50µM*	-1	2.5µM*
Cc1cn(C)c(CC(=O)N2CCN(c3cccc(C(F)(F)F)c3)CC2)c1C(=O)O	18%	-24%[59 µM]	.	-2%	.	-18%
Nc1c(C(=O)O)ccc2c1C(=O)c1ccccc1C2=O	?	35µM*	-28	35µM*	?	?
Cn1c(-c2ccccc2)cnc1NCc1cc(Cl)ccc1O	?	.	?	56µM*	-22	35µM*
S=c1[nH]nc(C2CCCCC2)n1/N=C/c1ccccc1Cl	?	2.2µM*	-15	?	-2	22µM*
O=C(c1ccc(-c2cccc(C(F)(F)F)c2)o1)N1CCOCC1	36%	?	-4	0%	-1	0%
Cc1ccc(C)c(N(C(=O)CS(=O)CC(=O)Nc2ccc3c(c2)OCO3)C(C)C(=O)NC2CCCC2)c1 (stereo not drawn)	41%	?	6	-4%	4	-11%
Cc1cc(OCCn2c(CCNC(=O)C3CCCCC3)nc3ccccc32)ccc1Cl	31%	7%[59 µM]	.	-3%	.	-11%
O=C(O)c1ccc(N=Cc2c(O)ccc3ccccc23)cc1	15%	1.1µM*	0	-5%	2	?
Cc1cccc(-c2noc(-c3ccc(NCc4cccnc4)c([N+](=O)[O-])c3)n2)c1	9%	-8%[59 µM]	.	-7%	.	-11%
CCOC(=O)N1CCN(C(=O)CSc2nnc(-c3cccc(OC)c3)o2)CC1	-8%	50µM*	-6	5%	3	?
CCOc1ccc(Nc2c(S(=O)(=O)c3ccc(C)cc3)cnc3cc(OC)c(OC)cc23)cc1	0%	-14%[59 µM]	.	-31%	.	-31%
Cc1ccc(N2C(=O)C3C(C2=O)N2CCCN2C3c2ccccc2)cc1C (stereo not drawn)	?	?	2	-21%	2	-15%
COc1cc(C(C)=O)ccc1OCC(O)CN(CCO)Cc1ccccc1 (stereo not drawn)	23%	5%	0	.	2	-15%
Cc1cccc(C)c1C(OCCN(C)C)C1CCCCC1 (stereo not drawn)	?	10µM*	-7	?	-6	14µM*
O=C(O)c1cc([N+](=O)[O-])ccc1NCc1ccccn1	27%	23%[2.33 µM]	-5	79µM*	-1	79µM*
Cc1cccc(C)c1Nc1c(-c2ccsc2)nc2ccccn12	?	14µM*	.	?	.	45µM*
CC1=CC(C)(C)Nc2ccc(OC(=O)c3cccnc3)cc21	-6%	45µM*	-14	40µM*	-1	?
COc1ccc(N(C)C(=O)Cn2cc(S(=O)(=O)N3CCN(c4ccccc4F)CC3)c3ccccc3c2=O)c(OC)c1	21%	-33%[59 µM]	.	-14%	.	-20%
CCc1ccc(CNC(=O)c2cnc3sc4cc(OC)ccc4n3c2=O)cc1	39%	-3%[59 µM]	.	0%	.	10%
Cc1ccc(NCCC(=O)c2cccs2)cc1	-15%	50µM*	-29	?	-17	50µM*
O=C(N/N=C/c1ccc(Br)s1)c1ccccc1[N+](=O)[O-]	8%	-4%[0.501 µM]	-19	-35%	-29	-35%
CC(Oc1ccc(Cl)cc1)C(=O)Nc1ccccc1N1CCOCC1 (stereo not drawn)	63%	.	1	.	-1	20%
CN1c2ccc(Cl)cc2-c2nc(SCC(=O)NCc3ccc(F)cc3)ncc2S1(=O)=O	49%	10%[59 µM]	.	30%	.	-13%
CC1N(C)c2cccc3cccc(c23)N1C	?	2µM*	?	50µM*	-6	-32%[57.1 µM]
SMILES	HP1b chromo inh	G9a block	Six1-Eya2 blk	BAZ2B block	CtBP-E1A blk	JMJD2A Tudor
CCN(Cc1ccccc1)C(=O)C1CCN(Cc2sccc2C)CC1	?	8.9µM*	4	-37%	-17	2.8µM*
O=C(c1cc(-c2ccccc2)on1)N1CCCc2ccccc21	74%	.	3	-10%	.	21%
COc1ccc(OC)c(-c2csc(NC(=O)CN3C(=O)C4CCCCC4C3=O)n2)c1 (stereo not drawn)	?	50µM*	12	?	2	?
CCOC(=O)CCCCC(=O)c1[nH]c(=O)[nH]c1CN1CCOCC1	-37%	?	2	16µM*	6	35µM*
O=C(Nc1nc(NC(=O)c2ccco2)n(-c2ccccc2)n1)c1ccccc1	45%	35%[12.7 µM]	?	45µM*	?	-9%
Cc1ccc(S(=O)(=O)c2c(N)n(CCCO)c3nc4ccccc4nc23)cc1	45%	17%	?	56µM*	?	-2%
O=C(N/C(=C/c1ccc(Br)cc1)C(=O)N1CCCC1=O)c1ccco1	2%	29%[12.7 µM]	-10	8%	-93*	-9%
Cc1ccc(NC(=O)CN(C)C(=O)c2ccc3[nH]c4c(c3c2)CC(C)CC4)cc1 (stereo not drawn)	?	?	-23	?	-1	45µM*
COc1ccc(-c2nncnn2)cc1	-39%	?	4	45µM*	-1	?
CC1(c2ccc([N+](=O)[O-])cc2)Nc2ccccc2S1 (stereo not drawn)	?	28µM*	-27	13µM*	?	40µM*
Cc1ccc(OCCn2cc(C(=O)C3CCCCC3)c3ccccc32)cc1	73%	37%[59 µM]	.	3%	.	41%
COc1ccc(NC2=C(c3ccc(OC)cc3)C(=O)c3ccccc32)cc1	-3%	-10%[59 µM]	-27	-29%	?	-23%
CNc1nnc(-c2ccc(N(C)C)cc2)s1	22%	7.9µM*	-3	3%	8	-24%
CC(C)(C)C(=O)Nc1ccccc1C(=O)OCc1cc(=O)n2ccsc2n1	34%	2%[12.7 µM]	.	-10%	.	0%
COc1ccccc1Nc1nc(C)c(C(=O)Nc2ccccc2)s1	9%	50µM*	-2	-32%	2	-31%
CN(N=O)c1ccc(C=C2C=Cc3ccccc32)cc1	-13%	.	-23	.	-3	?
O=S1(=O)N=C(Oc2cccc(C(F)(F)F)c2)c2ccccc21	.	.	.	.	.	-26%
Cc1nc(-c2ccc(O)c(O)c2)cs1	?	1.4µM*	-4	-36%	-3	4µM*
